Experimental data taken from PubChem BioAssay (NCATS).
Several values for one entry are separate records, joined by “and”; a condition that tells them apart may be missing. Equal values may be shown once. Results filed as inconclusive are left out. Some compounds were tested as several samples or in several runs, with calls that do not always agree. Activity calls are given as the source filed them. Unless noted, calls come from the whole dose curve; as a rule, active = well fitted curve in the direction sought with a large enough effect; inconclusive = small, poorly fitted or top-dose-only effect, or another doubt; inactive = no such curve, though single readings can be large; an effect the other way counts as inactive or inconclusive.

Tests used:
[1] = target: Glutathione peroxidase 1 (Homo sapiens) (UniProt P07203); experiment: Primary qHTS Assay for Inhibitors of Recombinant Selenoprotein Glutathione Peroxidase 1 (GPX1) (AID 1845191); note: nearly all actives have a fitted effect of over 65% in size; note: potency is the fitted concentration of half-maximal effect; for activity, negative = inhibition: % is set by controls: 0 for no effect and ±100 for the full control effect
Glutathione peroxidase 1 (Homo sapiens), sequence (P07203 whole entry, looked up): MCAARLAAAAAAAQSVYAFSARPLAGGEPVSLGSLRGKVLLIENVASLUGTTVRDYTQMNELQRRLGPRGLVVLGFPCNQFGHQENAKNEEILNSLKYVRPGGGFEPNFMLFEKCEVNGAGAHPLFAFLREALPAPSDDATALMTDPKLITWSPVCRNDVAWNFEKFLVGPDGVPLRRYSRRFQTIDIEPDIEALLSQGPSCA
Procedure, shortened: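 10 nM GPX1 + cpd, 30 min RT; start w/ 1 mM GSH, 0.5 mM cumene hydroperoxide, 0.5 mM NADPH, 100 nM GR, 0.01% BSA; buffer 50 mM Tris-HCl pH 7.5, 2 mM EDTA, 150 mM NaCl; Fl 340/450, 0 & 15 min.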

[2] = target: Phospholipid hydroperoxide glutathione peroxidase GPX4 (Homo sapiens) (UniProt P36969); experiment: Primary qHTS Assay for Inhibitors of Recombinant Selenoprotein Glutathione Peroxidase 4 (GPX4) (AID 1845192); note: nearly all actives have a fitted effect of over 65% in size; note: potency is the fitted concentration of half-maximal effect
Phospholipid hydroperoxide glutathione peroxidase GPX4 (Homo sapiens), sequence (P36969 whole entry, looked up): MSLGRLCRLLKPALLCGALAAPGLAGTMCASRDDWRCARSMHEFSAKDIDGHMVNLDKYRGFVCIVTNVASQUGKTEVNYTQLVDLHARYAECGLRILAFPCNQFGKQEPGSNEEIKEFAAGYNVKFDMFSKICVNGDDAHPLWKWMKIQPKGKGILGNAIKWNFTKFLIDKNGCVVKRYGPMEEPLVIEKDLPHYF
Procedure, shortened: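 NADPH consumption, followed by fluorescence at 340/450 nm between 0 and 15 min, reports GPX4 activity via coupled glutathione reductase (100 nM). Enzyme 200 nM was pre-exposed to compound 30 min; 0.5 mM cumene hydroperoxide and 1 mM GSH served as substrates.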

[3] = qHTS drug screen for cell cycle checkpoint inhibitors in PARPi-resistant BRCA-mutant ovarian cancer cell lines. (AID 1963452; calls by dose curve); conditions: PEO1/OlaR viability, CellTiter-Glo luminescence, 96 h, stronger effect = lower value
Procedure, shortened: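 PEO1, PEO4 and PEO1/OlaR ovarian cancer cells, 600 per well, exposed 96 h at 37C to a dilution series. Viability read by CellTiter-Glo luminescence, normalized to DMSO and empty wells; activity summarized as Z-AUC.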

[4] = qHTS profiling for inhibitors of Plasmodium falciparum proliferation (AID 504749); note: potency is the fitted concentration of half-maximal effect;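 for activity, negative = inhibition: 0% = DMSO vehicle and full inhibition = artemisinin control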; for all read-outs here: nearly all actives have a fitted effect of over 60% in size; conditions: P. falciparum in erythrocytes, SYBR Green DNA, 72 h; for activity, negative = inhibition: at 28.7 µM (top of the series)
Procedure, shortened: (§1)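 Infected RBCs, 0.3% parasitemia/2.5% Hct final; cpd 72 h, 37 C, 5% CO2; lysis buffer with saponin/triton/SYBR Green I, o/n RT dark; FI 485/535; norm. to artemisinin (0.29 uM) and DMSO.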

[5] = tested on: 3D7; experiment: as above; conditions: P. falciparum in erythrocytes, SYBR Green DNA, 72 h; series mostly up to 28.7 µM
Procedure, shortened: as §1

[6] = tested on: 7G8; experiment: as above; conditions: P. falciparum in erythrocytes, SYBR Green DNA, 72 h; series mostly up to 28.7 µM
Procedure, shortened: as §1

[7] = tested on: Nanoluciferase (engineered Oplophorus gracilirostris luciferase); experiment: Primary Nanoluciferase (NLuc) qHTS assay for identification of artifact compounds. (AID 1845222);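 note: NLuc secreted into diluted conditioned medium of S16 cells; 0% = DMSO and -100% = no enzyme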
Procedure, shortened: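 NLuc from S16 cell medium (1:55) plus test compounds, 15 min, room temperature. Luminescence after Nano-Glo (1:100) addition, 5 min.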

[8] = Primary redox qHTS assay for identification of artifact compounds. (AID 1845223);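 note: 0% = DMSO and 100% = reference compound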
Procedure, shortened: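 Amplex Red (25 uM) and HRP (250 mU/mL) in HBSS, with compounds for 15 min, then 250 uM DTT for 30 min, room temperature, dark. Fluorescence 525/598 nm read; normalized to DMSO and 10 uM DA3003; Hill fit.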

[9] = Primary fluorescence-based thiol-reactive (MSTI) qHTS assay for identification of artifact compounds. (AID 1845221);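 note: thiol-reactive compounds lower the probe fluorescence signal; nearly all actives have a fitted effect of over 65% in size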
Procedure, shortened: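 Reactivity toward the thiol probe MSTI (4 uM) is scored by fluorescence at Ex/Em 525/598 nm after 1 h at room temperature. Acetyl-MSTI and MSTI define the activity scale.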

[10] = measured here: PEO1 parental Z-AUC

CNC(=O)[C@H](Cc1c[nH]c2ccccc12)NC(=O)[C@@H](CC(=O)NO)CC(C)C
Potency [1]: inactive
Potency [2]: inactive
Z-AUC [3]: 0.599 (inactive)
Z-AUC [3, 10]: 0.54
Z-AUC ([3]; measured here: PEO4 Z-AUC): 0.809
Potency ([4]; parasite line A): 11.2 µM (active)
Potency [5]: 10 µM (active)
Potency [6]: 11.2 µM (active)

C=CC[N+]1([C@H]2C[C@H]3[C@@H]4CC[C@H]5C[C@H](O)[C@@H](N6CCOCC6)C[C@]5(C)[C@H]4CC[C@]3(C)[C@H]2OC(C)=O)CCCC1
Potency [1]: inactive
Potency [2]: inactive
Z-AUC [3]: 1.19 (inactive)
Z-AUC [3, 10]: 1.23
Z-AUC ([3]; measured here: PEO4 Z-AUC): 0.984
Potency [5]: inactive

C[C@@](Cc1ccc(O)c(O)c1)(NN)C(=O)O
Potency [1]: inactive
Potency [2]: inactive
activity, negative = inhibition ([4]; parasite line A): -19.2% (inactive)
activity, negative = inhibition ([4]; parasite line B): -6.85% (inactive)
Potency [5]: inactive

CCN(CC)CCOC(=O)c1cccnc1
Potency [1]: inactive
Potency [2]: inactive
activity, negative = inhibition ([4]; parasite line A): -11.6% (inactive)
activity, negative = inhibition ([4]; parasite line B): -3.84% (inactive)
Potency [5]: inactive
Potency [6]: inactive

C[C@]12CC[C@@H]3c4ccc(OC(=O)c5ccccc5)cc4CC[C@H]3[C@@H]1CC[C@@H]2O
Potency [1]: inactive
Potency [2]: inactive
outcome [7]: inactive
outcome [8]: inactive
activity, negative = inhibition ([4]; parasite line A): -13.9% (inactive)
activity, negative = inhibition ([4]; parasite line B): 5.42% (inactive)
Potency [5]: 6.31 µM (active)
Potency [6]: 11.2 µM (active)

O=[N+]([O-])c1c(Cl)cccc1-c1c[nH]cc1Cl
Potency [1]: inactive
Potency [2]: inactive
activity, negative = inhibition ([4]; parasite line A): -12.9% (inactive)
activity, negative = inhibition ([4]; parasite line B): -18.4% (inactive)
Potency [5]: inactive

Nc1nc(=O)n([C@@H]2CS[C@H](CO)O2)cc1F
Potency [1]: inactive
Potency [2]: inactive
activity, negative = inhibition ([4]; parasite line A): 2.36% (inactive)
activity, negative = inhibition ([4]; parasite line B): 4.33% (inactive)
Potency [5]: inactive
Potency [6]: inactive

CC1(O)CCC(C(C)(C)O)CC1 (stereo not given)
Potency [1]: inactive
Potency [2]: inactive
activity, negative = inhibition ([4]; parasite line A): -2.29% (inactive)
activity, negative = inhibition ([4]; parasite line B): 4.1% (inactive)
Potency [5]: inactive
Potency [6]: inactive

N[C@@H](Cc1cc(I)c(Oc2ccc(O)c(I)c2)c(I)c1)C(=O)O
Potency [1]: inactive
Potency [2]: inactive and 14.1 µM (active)
outcome [9]: inactive
outcome [7]: inactive
outcome [8]: inactive
activity, negative = inhibition ([4]; parasite line A): -3.92% (inactive)
Potency [5]: inactive
Potency [6]: 12.6 µM (active)

CCCCCCCCCC(=O)NO
Potency [1]: inactive
Potency [2]: inactive
activity, negative = inhibition ([4]; parasite line A): -20% (inactive)
activity, negative = inhibition ([4]; parasite line B): -16.7% (inactive)
Potency [5]: inactive

CC(=O)NCCCS(=O)(=O)O
Potency [1]: inactive
Potency [2]: inactive
Z-AUC [3]: 1.02 (inactive)
Z-AUC [3, 10]: 1.45
Z-AUC ([3]; measured here: PEO4 Z-AUC): 1.03
activity, negative = inhibition ([4]; parasite line A): 2.58% (inactive)
activity, negative = inhibition ([4]; parasite line B): 11.9% (inactive)
Potency [5]: inactive
Potency [6]: inactive

CS(=O)(=O)c1ccc([C@@H](O)[C@@H](COC(=O)CN)NC(=O)C(Cl)Cl)cc1
Potency [1]: inactive
Potency [2]: inactive
activity, negative = inhibition ([4]; parasite line A): -27.9% (inactive)
activity, negative = inhibition ([4]; parasite line B): -23.7% (inactive)
Potency [5]: inactive

CCCCC[C@H](O)/C=C/[C@H]1[C@H](O)CC(=O)[C@@H]1CCCCCCC(=O)O
Potency [1]: inactive
Potency [2]: inactive
Z-AUC [3]: -0.83 (inactive)
Z-AUC [3, 10]: -0.667
Z-AUC ([3]; measured here: PEO4 Z-AUC): -0.531

CN[C@@H]1[C@@H](O)[C@@H](O[C@@H]2[C@@H](O)[C@H](O[C@H]3O[C@H](CN)[C@@H](O)[C@H](O)[C@H]3O)[C@@H](N)C[C@H]2NC(=O)C(O)CN)OC[C@]1(C)O (stereo not given in full)
Potency [1]: inactive
Potency [2]: inactive
Z-AUC [3]: -1.59 (inactive)
Z-AUC [3, 10]: -0.482
Z-AUC ([3]; measured here: PEO4 Z-AUC): -1.12

CC1CC(OC(=O)C(O)c2ccccc2)CC(C)(C)C1 (stereo not given)
Potency [1]: inactive
Potency [2]: inactive
outcome [7]: inactive
outcome [8]: inactive
activity, negative = inhibition ([4]; parasite line A): -16% (inactive)
activity, negative = inhibition ([4]; parasite line B): -1.53% (inactive)
Potency [5]: inactive
Potency [6]: inactive

C=CC[C@@H]1/C=C(\C)C[C@H](C)C[C@H](OC)[C@H]2O[C@@](O)(C(=O)C(=O)N3CCCC[C@H]3C(=O)O[C@H](/C(C)=C/[C@@H]3CC[C@@H](O)[C@H](OC)C3)[C@H](C)[C@@H](O)CC1=O)[C@H](C)C[C@@H]2OC
Potency [1]: inactive and 2.55 µM (active)
Potency [2]: inactive and 2.82 µM (active)
Z-AUC [3]: 1.09 (inactive)
Z-AUC [3, 10]: 0.699
Z-AUC ([3]; measured here: PEO4 Z-AUC): 1.02
Potency ([4]; parasite line A): 2 µM (active)
Potency ([4]; parasite line B): 1.26 µM (active)
Potency [5]: 0.891 µM (active)
Potency [6]: 1 µM (active)

CCC[C@@H]1C[C@@H](C(=O)N[C@@H]([C@H]2O[C@H](SC)[C@H](O)[C@@H](O)[C@H]2O)[C@H](C)Cl)N(C)C1
Potency [1]: inactive
Potency [2]: inactive
Z-AUC [3]: 1.72 (inactive)
Z-AUC [3, 10]: 1.69
Z-AUC ([3]; measured here: PEO4 Z-AUC): 1.63

CCC(C(=O)NC(N)=O)c1ccccc1 (stereo not given)
Potency [1]: inactive
Potency [2]: inactive
activity, negative = inhibition ([4]; parasite line A): -3.47% (inactive)
activity, negative = inhibition ([4]; parasite line B): 11.3% (inactive)
Potency [5]: inactive
Potency [6]: inactive

O=S(=O)(O)CC(S)CS (stereo not given)
Potency [1]: 10.1 µM (active)
Potency [2]: 7.08 µM (active)
activity, negative = inhibition ([4]; parasite line A): 14.3% (inactive)
activity, negative = inhibition ([4]; parasite line B): -2.53% (inactive)
Potency [5]: inactive
Potency [6]: inactive

CC(C)Cc1ccc([C@@H](C)C(=O)NS(C)(=O)=O)cc1
Potency [1]: inactive
Potency [2]: inactive
Z-AUC [3]: 1.32 (inactive)
Z-AUC [3, 10]: 0.781
Z-AUC ([3]; measured here: PEO4 Z-AUC): 0.752
activity, negative = inhibition ([4]; parasite line A): 3.44% (inactive)
activity, negative = inhibition ([4]; parasite line B): -5.62% (inactive)
Potency [5]: inactive
Potency [6]: inactive
